SMILES strings stand for the structures. Out of some 220,000 compounds screened, about 5,700 (2.6%) were called active. A call without a number means that no potency is given here. Inconclusive results (about 18%) are left out. This is one part of a sample in which actives are shown more often than they occur. Calls follow the shape of the dose curve; as a rule, active = well fitted inhibition curve with a large enough effect; inconclusive = small, poorly fitted or top-dose-only effect; inactive = no such curve, though single readings can be large or run the other way.

The values below come from PubChem BioAssay AID1347165 (National Center for Advancing Translational Sciences (NCATS), 2019).
Potency is read from the fitted curve at half-maximal effect.

The target of this test is Lysine-specific demethylase 5B (Homo sapiens) (UniProt Q9UGL1). The test can be described thus: Primary screen for KDM5B Histone Demethylases FDH-coupled qHTS. Also: nearly all actives have a fitted effect of over 70% in size. As to conditions: FDH-coupled NADH fluorescence (FDH is formaldehyde dehydrogenase); series mostly up to 57.7 µM. An outline of the steps: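 Measured: NADH fluorescence change, 30 min, RT. System: KDM5BΔAP 200 nM final, H3K4me3 peptide, α-KG, Fe(II), ascorbate, NAD⁺ plus FDH, pH 7.5 HEPES. Compounds: titrated, 10 min pre-incubation with enzyme.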
Chain of Lysine-specific demethylase 5B (Homo sapiens) (Q9UGL1 whole entry, looked up): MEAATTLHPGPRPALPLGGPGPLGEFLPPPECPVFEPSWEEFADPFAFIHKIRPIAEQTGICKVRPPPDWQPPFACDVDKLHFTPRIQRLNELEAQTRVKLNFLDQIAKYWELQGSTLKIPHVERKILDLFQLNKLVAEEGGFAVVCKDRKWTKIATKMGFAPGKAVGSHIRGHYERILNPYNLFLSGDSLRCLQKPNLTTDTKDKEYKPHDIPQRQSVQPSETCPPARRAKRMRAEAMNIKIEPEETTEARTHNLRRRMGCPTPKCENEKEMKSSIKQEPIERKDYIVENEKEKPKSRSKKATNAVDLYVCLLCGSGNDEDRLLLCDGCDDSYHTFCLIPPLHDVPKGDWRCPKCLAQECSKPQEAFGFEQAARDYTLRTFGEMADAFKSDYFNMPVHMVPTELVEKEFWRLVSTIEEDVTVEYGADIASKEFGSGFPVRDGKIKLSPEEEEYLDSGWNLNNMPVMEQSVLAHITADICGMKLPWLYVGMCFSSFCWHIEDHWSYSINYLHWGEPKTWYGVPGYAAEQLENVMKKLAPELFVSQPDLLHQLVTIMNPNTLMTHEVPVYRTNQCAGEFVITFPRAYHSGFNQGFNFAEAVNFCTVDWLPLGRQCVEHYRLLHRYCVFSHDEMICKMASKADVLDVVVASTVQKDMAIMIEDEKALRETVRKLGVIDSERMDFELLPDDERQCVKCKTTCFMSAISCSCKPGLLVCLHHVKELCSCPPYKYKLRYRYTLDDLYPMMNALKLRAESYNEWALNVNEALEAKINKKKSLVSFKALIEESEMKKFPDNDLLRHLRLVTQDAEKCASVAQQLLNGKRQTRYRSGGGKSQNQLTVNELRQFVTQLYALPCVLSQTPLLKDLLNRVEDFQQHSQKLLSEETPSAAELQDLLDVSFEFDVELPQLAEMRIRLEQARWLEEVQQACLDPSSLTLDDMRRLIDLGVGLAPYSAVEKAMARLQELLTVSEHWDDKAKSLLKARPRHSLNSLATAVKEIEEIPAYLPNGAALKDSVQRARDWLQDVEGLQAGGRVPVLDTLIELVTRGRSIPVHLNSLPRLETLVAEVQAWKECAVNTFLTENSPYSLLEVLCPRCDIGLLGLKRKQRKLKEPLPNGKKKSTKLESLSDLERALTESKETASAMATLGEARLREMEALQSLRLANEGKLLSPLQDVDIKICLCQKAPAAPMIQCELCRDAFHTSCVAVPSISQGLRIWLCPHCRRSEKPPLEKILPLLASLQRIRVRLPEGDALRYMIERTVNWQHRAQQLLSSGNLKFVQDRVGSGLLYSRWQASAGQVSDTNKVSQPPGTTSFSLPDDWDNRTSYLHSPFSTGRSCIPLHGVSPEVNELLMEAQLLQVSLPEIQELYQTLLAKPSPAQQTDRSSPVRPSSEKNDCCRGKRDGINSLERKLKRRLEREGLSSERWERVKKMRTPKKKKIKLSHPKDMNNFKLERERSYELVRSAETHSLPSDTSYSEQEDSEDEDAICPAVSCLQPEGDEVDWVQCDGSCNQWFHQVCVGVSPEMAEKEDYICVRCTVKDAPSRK
On to `COc1ccc(CC(=O)NC2CCN(c3cc(-c4ccccc4)[nH]n3)CC2)cc1`, for which the Potency entry was “inactive”. `COc1ccc(CN2C[C@H](O)C[C@H]2c2nc(-c3ccc4c(c3)OCO4)no2)c(OC)c1OC`: the Potency entry is “inactive”. Consider `Cc1c(C(=O)NCCN(C)C)oc2ccc(S(=O)(=O)N3CCCC3)cc12`, for which the Potency result was “inactive”. `CCOc1ccc(NC(=O)CN(C)C(=O)Cn2c(=O)cnc3ccccc32)cc1OCC`: the Potency result was “inactive”. As for `Cc1ccc(NC(=O)c2ccccc2SCC(=O)NC2CC2)c(C)c1`, the Potency result was “inactive”. In the case of `NC(Cc1ccccc1)(Cc1ccccc1)C(=O)O`, the Potency result is “inactive”. Under `N[C@@H]1CC[C@H](C(=O)N2CCN(CCCOc3ccc(F)cc3)CC2)C1` stands “inactive”; under `Cn1ncc2c(Nc3cccc4c3CCCC4)ncnc21`, “inactive”. The value for `CCN(CC)Cc1cnc2c(C(=O)NCc3ccsc3)cnn2c1` was “inactive”; that for `Fc1ccc2oc([C@H]3CCN(C4CCOCC4)C3)nc2c1` was 44.7 µM (active). On to `CC(C)(C)Sc1ccc2nn(CC(=O)NCc3ccccc3Cl)c(=O)n2n1`, for which the Potency entry was “inactive”. On to `CCN1C(=O)C(=O)N(CC(=O)Nc2cc(C)ccc2C)C1=O`, for which the Potency entry was “inactive”. As for `Cc1cc(=O)oc2cc(OCC(=O)NCc3cccs3)c(Cl)cc12`, the Potency result is “inactive”. For `CCN1CCN(C(c2ccccc2)c2c(O)cc(C)n(CC)c2=O)CC1` (stereo unspecified), the Potency entry was “inactive”.

With `CSc1ccc(/C=N/Nc2c(Cl)cc(Cl)cc2Cl)cc1`, the Potency entry was “inactive”. Take `CSc1ccc(CNC23CC4CC(C)(CC(C)(C4)C2)C3)cc1`: the Potency result was “inactive”. On to `O=C(Cc1ccc(Cl)cc1)NCc1nnc2ccc(-c3ccc(F)cc3)nn12`, for which the Potency is 25.1 µM (active). The value for `CCOC(=O)N1CCN(Cc2cc(=O)oc3c(C)c(C)cc(C)c23)CC1` was “inactive”; that for `O=C1Nc2ccccc2CC12CCN(CC1CC1)C2` (stereo unspecified) was “inactive”; that for `O=C(c1ccco1)N1CCC(C(=O)N2CCN(C(=O)C3CC3)CC2)CC1` was “inactive”.

Regarding `Cn1cc(C#N)cc1-c1nc(COc2ccccc2)nn1CC(F)(F)F`, the Potency result is “inactive”. The value for `Cc1nnn2c(C(=O)NC3CC3)cccc12` was 35.5 µM (active); that for `O=C(CCNC(=O)c1cnccn1)Nc1ccccc1Cc1ccccc1` was “inactive”.

With `CCCCCOC(=O)COc1ccc2c(=O)c(Oc3cccc(C)c3)c(C(F)(F)F)oc2c1`, the Potency entry is “inactive”. Take `CN(C)C[C@@H]1CN(c2ncccn2)C[C@H]1NC(=O)c1cc(Cl)ccc1F`: the Potency was 31.6 µM (active). For the compound `O=C(C1CCCC1)N1Cc2ccccc2CC2(CCCCN2CC2CCNCC2)C1` (stereo unspecified), the Potency result was “inactive”.

As to `CSc1ccc(CNC(=O)c2cc3c(N4CCCC4)nc(C)cn3n2)cc1`, the Potency is 28.2 µM (active). Regarding `Cc1[nH]c2ccccc2c1C(=O)C(C)Sc1nnc(C2CC2)o1` (stereo unspecified), the Potency result was “inactive”. As for `COc1ccc2nc(NC(=O)Nc3ccc(C)cc3)sc2c1`, the Potency entry is “inactive”.

As to `CCOc1ccc(CC(=O)N[C@@H]2CN(c3ncccn3)C[C@H]2CN(C)C)cc1`, the Potency was 25.1 µM (active).

Consider `CN(C(=O)Cn1nc(Cc2cccnc2)c2ccccc2c1=O)c1ccccc1Cl`, for which the Potency entry was “inactive”. Under `CN(C)C(=O)c1nc(-c2ccc(Cl)cc2Cl)c2cnccn12` stands 100 µM (active); under `CC(=O)N1CCC(Cc2ccc(C(=O)NC3CC3)cc2)CC1`, “inactive”. In the case of `CCC(C)NC(=O)c1sccc1-c1ccccc1` (stereo unspecified), the Potency entry is “inactive”.

As to `O=C(Nc1ccccc1Cc1ccccc1)c1cccc[n+]1[O-]`, the Potency result was “inactive”. For the compound `O=C1c2cnc(-c3ccc(O)c(F)c3)nc2OCCN1Cc1ccccc1`, the Potency is 20 µM (active).

For the compound `COc1ccc(OC)c(S(=O)(=O)N2CCCC(C(=O)NCCc3ccccc3)C2)c1` (stereo unspecified), the Potency entry was “inactive”. As to `COc1ccccc1-c1noc(COC(=O)c2ccc3c(c2)NC(=O)CS3)n1`, the Potency result was “inactive”.

Turning to `COc1ccc(S(=O)(=O)NCCOc2ccccc2)cc1F`, the Potency entry was “inactive”. `CC(C)NC(=O)C1(CCO)CC12CCOCC2` (stereo unspecified): the Potency entry is “inactive”. Regarding `CNS(=O)(=O)c1ccc(NC(=O)Nc2ccc3c(c2)OCO3)cc1`, the Potency entry was “inactive”. `O=C(c1cccc2[nH]ccc12)N1C[C@@H](CO)[C@H](c2ccccn2)C1`: the Potency is 17.8 µM (active). Take `COc1ccc(Nc2cnc3ccc(-c4ccc(OC)nc4)nn23)cc1`: the Potency result is “inactive”. As for `O=C(NCc1ccnc2[nH]ccc12)c1ccc(F)cc1`, the Potency is 35.5 µM (active).

For `COc1ccc(NC(=O)O[C@@H]2CO[C@H]3[C@@H]2OC[C@@H]3NC(=O)NC2CCCCC2)cc1`, the Potency result was “inactive”. Regarding `COc1ccc(CN2CCc3ncc(C(=O)NCCOc4ccccc4)n3CC2)cn1`, the Potency entry is “inactive”. As for `CC(=O)Nc1ccc(S(=O)(=O)Nc2c(NC3CCCC3)c3ccccc3oc2=O)cc1`, the Potency entry was “inactive”. As to `NC(=O)c1cccc(-c2ncc3c(n2)OCCN(c2cccc(C(F)(F)F)c2)C3=O)c1`, the Potency result was “inactive”. The value for `COc1ccc(OC2CN(Cc3cccn3C)C2)cc1` was 44.7 µM (active). Under `COc1ccc(-c2cc(N3CCCN(C(=O)c4ccc(OC)cc4C)CC3)n[nH]2)cc1` stands “inactive”. On to `O=c1ncn(Cc2ccccc2)c2ccc(-c3ccoc3)nc12`, for which the Potency was 39.8 µM (active). Take `Cc1cc(C(=O)N2CCC3(CC2)CC(C(=O)N2CCOCC2)N(C)C3)nn1C` (stereo unspecified): the Potency result is “inactive”. As for `O=[S+]1([O-])NCC2(CCCN(Cc3ccncc3)C2)Oc2ncccc21` (stereo unspecified), the Potency entry was “inactive”. Turning to `COc1ccc(NC(=O)C2CCCN(Cc3nc(-c4ccc(OC)c(OC)c4)no3)C2)cc1OC` (stereo unspecified), the Potency result was “inactive”. In the case of `Cc1ccc(-c2ccc3nnc(CNC(=O)c4ccccn4)n3n2)cc1`, the Potency is 31.6 µM (active). For `CC(C)Nc1ncc(C(=O)NC2CCCN(CCc3ccccc3)C2)cn1` (stereo unspecified), the Potency is 25.1 µM (active).

In the case of `O=C(CSc1ncnc2sccc12)c1ccc2c(c1)OCCCO2`, the Potency entry is “inactive”. As for `O=C(O)c1ccc(C(=O)C2CCCCC2C(=O)O)cc1` (stereo unspecified), the Potency entry was “inactive”. `CCc1c(C(=O)Nc2ccc3nc(C)sc3c2)cnn1-c1ccc(OC)nn1`: the Potency result was “inactive”.

As to `COc1ccc(Nc2cc3c(nc2-c2ccccc2)nc(C(=O)NCCN(C)C)n3C)cn1`, the Potency is 31.6 µM (active). For the compound `Cc1noc(C)c1-c1cnc2[nH]cc(CC(=O)N3CCOCC3)c2c1`, the Potency was 35.5 µM (active). With `CCN1C(=O)C2CC3(CCN(C(=O)c4nccn4C)CC3)CN2C1=O` (stereo unspecified), the Potency result is “inactive”. As for `O=C(NCc1c[nH]c2ncccc12)c1ccccc1F`, the Potency entry was “inactive”.

Turning to `COCCn1c(-c2cccc(OC)c2)cnc1NC(=O)NCCc1ccccc1`, the Potency entry is “inactive”. Take `COc1ccc(N2CCN(c3nc(C(=O)NC4CCCCCC4)cs3)CC2)cc1`: the Potency entry was “inactive”. Consider `COc1ccc(NC(=O)c2cnc3ccccc3n2)c(OC)c1`, for which the Potency result is “inactive”. As to `CNc1c(NC(=O)Cc2ccc(OC)c(OC)c2)c(=O)oc2ccccc12`, the Potency entry is “inactive”. Under `Cc1ccccc1/C=C1\Oc2cc(OS(C)(=O)=O)ccc2C1=O` stands “inactive”. For the compound `COc1ccc(Cl)cc1NC(=O)N1CCC2(CC1)N=C(c1ccc(C)c(C)c1)C(=O)N2`, the Potency entry was “inactive”.

In the case of `CC(=O)c1ccc(NC(=O)COc2ccccc2-c2nc(-c3ccccc3)no2)cc1`, the Potency result was “inactive”. In the case of `COc1ccccc1NC(=O)C1c2ccccc2C(=O)N(CC(C)C)C12CCCC2` (stereo unspecified), the Potency entry was “inactive”.

`CN(C)C[C@@H]1CN(S(C)(=O)=O)C[C@H]1NC(=O)c1ccc2ncccc2c1`: the Potency entry was “inactive”.

As for `COc1ccc(Nc2ccccc2)cc1`, the Potency entry is “inactive”. In the case of `O=C(c1cnc(N2CCCCC2)c2ccccc12)N1CCN(c2ccccn2)CC1`, the Potency result is “inactive”.

Turning to `O=C(c1cc(Cl)cc(Cl)c1)N1CCN(C(=O)c2cc(Cl)ccc2F)CC1`, the Potency entry is “inactive”. With `Cn1cc(-c2cnc3n[nH]c(-c4ccccc4)c3n2)cn1`, the Potency is 35.5 µM (active). Consider `COCCn1ccc2cc(C(=O)Nc3ccc4c(c3)C(=O)N3CCC[C@H]3C(=O)N4)ccc21`, for which the Potency entry is “inactive”.

Take `COc1ccc(-c2onc(C)c2C(=O)NCc2ccc3c(c2)OCO3)cc1`: the Potency result is “inactive”. `Cc1cc(NC(=O)CCSc2nnc3c(Cl)cc(C(F)(F)F)cn23)no1`: the Potency result is “inactive”. As for `C=CCNC(=O)c1cn2c(n1)CN([S+](C)(=O)[O-])CC2`, the Potency entry was “inactive”. Turning to `Cc1cc(C)c(NC(=O)COc2ccc(C(=O)Nn3c(C)ccc3C)cc2)c(C)c1`, the Potency result is “inactive”. For `Cc1ccc2c(COC(=O)COc3ccc(C)c(C)c3)cc(=O)oc2c1`, the Potency entry is “inactive”.

In the case of `O=C(Cn1cccc1-c1nc(-c2ccccc2)no1)Nc1ccccc1F`, the Potency entry is “inactive”. Turning to `CCCC(=O)Nc1ccc(-c2csc(NC)n2)cc1`, the Potency entry was “inactive”. Regarding `C[S+](=O)([O-])c1cccc(-c2ncc3c(n2)OCCN(Cc2ccc(F)cc2F)C3=O)c1`, the Potency entry is “inactive”. Under `COC(=O)[C@H](C)NC(=O)C12CC3CC(CC(C3)C1)C2` stands “inactive”. On to `Cc1nc2cc(NC(=O)c3ccc(C(=O)c4ccccc4)cc3)ccc2o1`, for which the Potency result was “inactive”. `COc1cc(F)ccc1-c1ccnc2nc(C(C)C)nn12`: the Potency is 28.2 µM (active). For the compound `c1ccc2c(c1)CCN2C1CN(Cc2cccc3ccccc23)C1`, the Potency was 100 µM (active). `Cc1nn2c(c1-c1ccccc1-c1ccccc1)N(C(=O)CN1CCOCC1)CCC2`: the Potency entry is “inactive”. Consider `Cc1ccccc1NC(=O)C(C)Sc1ccc(C(F)(F)F)cn1` (stereo unspecified), for which the Potency entry is “inactive”.

For `Fc1ccc(CNC[C@H]2Cn3c(-c4ccc5c(c4)OCCO5)cnc3CO2)cc1`, the Potency entry was “inactive”. For the compound `O=C(c1ccc2[nH]ccc2c1)N1CCC(N2CC(OCC3CC3)C23CCOCC3)CC1` (stereo unspecified), the Potency entry was “inactive”. In the case of `Cc1ccc2nc(COc3ccc(NC(=O)COc4ccccc4F)cc3)cc(=O)n2c1`, the Potency entry was “inactive”. Turning to `Cc1cccc(NN)c1C`, the Potency result is “inactive”. As for `Cc1nccnc1N1CCC(c2nnc(CN3CCCC3)n2C)CC1`, the Potency entry is “inactive”.

`COc1ccccc1C(=O)N1CCN(c2cc(C(F)(F)F)ncn2)CC1`: the Potency result was “inactive”. For `CC(C)(C)c1ccc(C(=O)Nc2nc3c(s2)C[C@@H]2[C@](C)(CO)[C@H](O)CC[C@@]2(C)[C@@H]3CC(=O)NCc2cccs2)cc1`, the Potency was 14.1 µM (active). As for `COc1cc(C2Nc3ccc(C)cc3[C@H]3OCCC[C@@H]23)cc(Cl)c1O` (stereo partly specified), the Potency result was “inactive”. As for `COc1ccccc1N1CCN(C(=O)c2ccccc2-c2ncc[nH]2)CC1=O`, the Potency result is “inactive”.

On to `O=C(Nc1ccc(N2CCOCC2)c(Cl)c1)c1ccc2c3c(cccc13)CC2`, for which the Potency result is “inactive”.
